# Measured values reported in PubChem BioAssay AID1159580 (chemical genetic matrix, 2015).
# About 2,000 (36%) of roughly 5,500 compounds were called active. Another 18% or so got no clear call; they are omitted. The list shows a part of the results. A number with no mark means an inactive call. Cut-off read from the data, not from the text of the source: active = normalized growth mostly below about 0.91 (no sharp cut-off); inconclusive = no clear call, values can overlap the other calls; inactive = mostly above about 0.92.
# Test: chemical genetic growth profiling, strain panel (AID 1159580);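 note: tested at 20 µM; growth read once vehicle control cultures reached saturation at 30 °C; 1 = growth at the plate median or of vehicle wells; lower values mean less growth of the strain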
# Conditions: S. cerevisiae deletion strains, growth OD
# [1] = locus YAL021C, strain ccr4, active compounds read low
# [2] = locus YAL026C, strain drs2, active compounds read low
# [3] = locus YAL030W, strain snc1, active compounds read low
# [4] = locus YBL061C, strain skt5, active compounds read low
# [5] = locus YBR009C, strain hhf1, active compounds read low
# [6] = locus YBR023C, strain chs3, active compounds read low
# [7] = locus YBR171W, strain sec66, active compounds read low
# [8] = locus YBR231C, strain swc5, active compounds read low
# [9] = locus YBR279W, strain paf1, active compounds read low
# [10] = locus YCL011C, strain gbp2, active compounds read low
# [11] = locus YCL016C, strain dcc1, active compounds read low
# [12] = locus YCL069W, strain vba3, active compounds read low
# [13] = locus YCR088W, strain abp1, active compounds read low
# [14] = locus YDL005C, strain med2, active compounds read low
# [15] = locus YDL040C, strain nat1, active compounds read low
# [16] = locus YDR001C, strain nth1, active compounds read low
# [17] = locus YDR069C, strain doa4, active compounds read low
# [18] = locus YDR137W, strain rgp1, active compounds read low
# [19] = locus YDR159W, strain sac3, active compounds read low
# [20] = locus YDR297W, strain sur2, active compounds read low
# [21] = locus YDR334W, strain swr1, active compounds read low
# [22] = locus YDR335W, strain msn5, active compounds read low
# [23] = locus YDR392W, strain spt3, active compounds read low
# [24] = locus YEL003W, strain gim4, active compounds read low
# [25] = locus YEL037C, strain rad23, active compounds read low
# [26] = locus YEL061C, strain CIN8 (second series), active compounds read low
# [27] = locus YER015W, strain faa2, active compounds read low
# [28] = locus YER016W, strain bim1, active compounds read low
# [29] = locus YER111C, strain swi4, active compounds read low
# [30] = locus YER155C, strain BEM2 (second series), active compounds read low
# [31] = locus YFR010W, strain ubp6, active compounds read low
# [32] = locus YGL167C, strain pmr1, active compounds read low
# [33] = locus YGL173C, strain kem1, active compounds read low
# [34] = locus YGL227W, strain vid30, active compounds read low
# [35] = locus YGL240W, strain doc1, active compounds read low
# [36] = locus YGL253W, strain hxk2, active compounds read low
# [37] = locus YHR013C, strain ard1, active compounds read low
# [38] = locus YHR027C, strain rpn1, active compounds read low
# [39] = locus YHR142W, strain chs7, active compounds read low
# [40] = locus YJL092W, strain hpr5, active compounds read low
# [41] = locus YJL095W, strain BCK1 (second series), active compounds read low
# [42] = locus YJL115W, strain asf1, active compounds read low
# [43] = locus YJL129C, strain trk1, active compounds read low
# [44] = locus YJL154C, strain vps35, active compounds read low
# [45] = locus YJL164C, strain tpk1, active compounds read low
# [46] = locus YJL166W, strain qcr8, active compounds read low
# [47] = locus YKL160W, strain elf1, active compounds read low
# [48] = locus YKR026C, strain gcn3, active compounds read low
# [49] = locus YKR091W, strain srl3, active compounds read low
# [50] = locus YLL001W, strain dnm1, active compounds read low
# [51] = locus YLL026W, active compounds read low
# [52] = locus YLL041C, strain sdh2, active compounds read low
# [53] = locus YLR027C, strain aat2, active compounds read low
# [54] = locus YLR221C, strain rsa3, active compounds read low
# [55] = locus YLR258W, strain gsy2, active compounds read low
# [56] = locus YLR262C, strain YPT6 (second series), active compounds read low
# [57] = locus YLR320W, strain mms22, active compounds read low
# [58] = locus YLR342W, strain FKS1, active compounds read low
# [59] = locus YLR357W, strain rsc2, active compounds read low
# [60] = locus YLR370C, strain arc18, active compounds read low
# [61] = locus YLR384C, strain iki3, active compounds read low
# [62] = locus YML120C, strain ndi1, active compounds read low
# [63] = locus YMR058W, strain fet3, active compounds read low
# [64] = locus YMR125W, strain sto1, active compounds read low
# [65] = locus YMR129W, active compounds read low
# [66] = locus YMR205C, strain PFK2, active compounds read low
# [67] = locus YMR231W, strain pep5, active compounds read low
# [68] = locus YNL071W, strain lat1, active compounds read low
# [69] = locus YNL209W, strain ssb2, active compounds read low
# [70] = locus YNL248C, strain rpa49, active compounds read low
# [71] = locus YNL322C, strain KRE1 (second series), active compounds read low
# [72] = locus YNR049C, strain mso1, active compounds read low
# [73] = locus YOR001W, strain rrp6, active compounds read low
# [74] = locus YOR070C, strain gyp1, active compounds read low
# [75] = locus YOR080W, strain dia2, active compounds read low
# [76] = locus YOR083W, strain WHI5, active compounds read low
# [77] = locus YOR106W, strain vam3, active compounds read low
# [78] = locus YOR265W, strain rbl2, active compounds read low
# [79] = locus YOR270C, strain vph1, active compounds read low
# [80] = locus YOR290C, strain snf2, active compounds read low
# [81] = locus YPL051W, strain arl3, active compounds read low
# [82] = locus YPL078C, strain atp4, active compounds read low
# [83] = locus YPL106C, strain sse1, active compounds read low
# [84] = locus YPL240C, strain hsp82, active compounds read low
structure (smiles),measurement,setting,value
Cc1nc(N=Nc2ccc(C(=O)O)cc2)c(COP(=O)(O)O)c(C=O)c1O,normalized growth,"locus YAL040C, strain CLN3, active compounds read low",0.978
same,normalized growth,"locus YCL061C, strain MRC1 (second series), active compounds read low",1.01
same,normalized growth,"locus YDR150W, strain NUM1, active compounds read low",1.02
same,normalized growth,"locus YDR363W, strain ESC2, active compounds read low",1
same,normalized growth,"locus YER002W, strain NOP16, active compounds read low",1.02
same,normalized growth,"locus YMR263W, strain SAP30, active compounds read low",1.01
same,normalized growth,"locus YMR307W, strain GAS1, active compounds read low",1.04
same,normalized growth,"locus YNL128W, strain TEP1, active compounds read low",0.99
same,normalized growth,"locus YNL175C, strain NOP13, active compounds read low",1.01
same,normalized growth,"locus YNL197C, strain WHI3, active compounds read low",1.01
same,normalized growth,"locus YNL224C, strain SQS1, active compounds read low",1.01
same,normalized growth,"locus YOR083W, strain WHI5 (second series), active compounds read low",1.03
same,normalized growth,"locus YPL055C, strain LGE1, active compounds read low",1.01
same,normalized growth,"locus YPL241C, strain CIN2, active compounds read low",1.01
COC(=O)C1=COC(OC2OC(CO)C(O)C(O)C2O)C2C(C)CC(=O)C12O (centres undefined),normalized growth,[1],0.942
same,normalized growth,[2],0.994
same,normalized growth,[3],0.975
same,normalized growth,[4],0.991
same,normalized growth,[5],0.944
same,normalized growth,[6],0.986
same,normalized growth,[7],0.983
same,normalized growth,[8],1.02
same,normalized growth,[9],0.995
same,normalized growth,[10],0.982
same,normalized growth,[11],0.978
same,normalized growth,[12],0.987
same,normalized growth,[13],1
same,normalized growth,[14],0.986
same,normalized growth,[15],0.994
same,normalized growth,[16],0.965
same,normalized growth,[17],0.985
same,normalized growth,[18],0.982
same,normalized growth,[19],1.03
same,normalized growth,"locus YDR195W, strain ref2",0.989
same,normalized growth,[20],0.993
same,normalized growth,[21],0.959
same,normalized growth,[22],0.994
same,normalized growth,[23],0.898
same,normalized growth,[24],0.989
same,normalized growth,[25],0.984
same,normalized growth,[26],0.984
same,normalized growth,[27],0.977
same,normalized growth,[28],0.985
same,normalized growth,[29],0.987
same,normalized growth,[30],1.01
same,normalized growth,[31],0.989
same,normalized growth,[32],0.966
same,normalized growth,[33],0.997
same,normalized growth,[34],0.991
same,normalized growth,[35],1.01
same,normalized growth,[36],1.01
same,normalized growth,[37],0.953
same,normalized growth,[38],0.967
same,normalized growth,[39],0.993
same,normalized growth,[40],0.983
same,normalized growth,[41],0.982
same,normalized growth,[42],0.972
same,normalized growth,[43],1
same,normalized growth,[44],0.978
same,normalized growth,[45],0.946
same,normalized growth,[46],0.975
same,normalized growth,[47],0.979
same,normalized growth,[48],0.986
same,normalized growth,[49],0.978
same,normalized growth,[50],1.01
same,normalized growth,[51],0.987
same,normalized growth,[52],0.98
same,normalized growth,[53],1.01
same,normalized growth,[54],1.03
same,normalized growth,[55],0.993
same,normalized growth,[56],0.984
same,normalized growth,[57],1.03
same,normalized growth,[58],0.999
same,normalized growth,[59],0.975
same,normalized growth,[60],1.01
same,normalized growth,[61],0.998
same,normalized growth,[62],0.955
same,normalized growth,[63],0.987
same,normalized growth,[64],0.937
same,normalized growth,[65],0.975
same,normalized growth,[66],0.945
same,normalized growth,[67],0.99
same,normalized growth,[68],0.974
same,normalized growth,[69],1
same,normalized growth,[70],1.03
same,normalized growth,[71],0.978
same,normalized growth,[72],0.971
same,normalized growth,[73],1.02
same,normalized growth,[74],0.996
same,normalized growth,[75],0.992
same,normalized growth,[76],0.98
same,normalized growth,[77],0.94
same,normalized growth,[78],0.999
same,normalized growth,[79],1.02
same,normalized growth,[80],0.927
same,normalized growth,[81],0.999
same,normalized growth,[82],0.954
same,normalized growth,[83],0.959
same,normalized growth,[84],0.986
COc1ccc(-c2cc(=O)c3c(O)cc(OC)c(OC)c3o2)c(OC)c1,normalized growth,[1],0.977
same,normalized growth,[2],1.02
same,normalized growth,[3],1.02
same,normalized growth,[4],0.997
same,normalized growth,[5],0.964
same,normalized growth,[6],0.989
same,normalized growth,[7],1.04
same,normalized growth,[8],0.966
same,normalized growth,[9],1.01
same,normalized growth,[10],1.01
same,normalized growth,[11],1
same,normalized growth,"locus YCL061C, strain MRC1, active compounds read low",1.03
same,normalized growth,[12],1.04
same,normalized growth,[13],1.03
same,normalized growth,[14],1.02
same,normalized growth,[15],1.02
same,normalized growth,[16],1.04
same,normalized growth,[17],0.97
same,normalized growth,[18],0.943
same,normalized growth,[19],1.02
same,normalized growth,"locus YDR195W, strain ref2",1.07
same,normalized growth,[20],1.02
same,normalized growth,[21],1.05
same,normalized growth,[22],1.03
same,normalized growth,[23],0.846
same,normalized growth,[24],1.01
same,normalized growth,[25],1.1 [resistant] (active)
same,normalized growth,[26],1.04
same,normalized growth,[27],0.971
same,normalized growth,[28],1.02
same,normalized growth,[29],1.05
same,normalized growth,[30],0.956
same,normalized growth,[31],1
same,normalized growth,[32],0.998
same,normalized growth,[33],1.02
same,normalized growth,[34],1.04
same,normalized growth,[35],1.04
same,normalized growth,[36],1.01
same,normalized growth,[37],0.975
same,normalized growth,[38],0.985
same,normalized growth,"locus YHR030C, strain SLT2, active compounds read low",1.04
same,normalized growth,"locus YHR079C, strain IRE1, active compounds read low",1.03
same,normalized growth,[39],1
same,normalized growth,[40],1.04
same,normalized growth,[41],1.01
same,normalized growth,"locus YJL095W, strain BCK1, active compounds read low",0.967
same,normalized growth,[42],1.05
same,normalized growth,[43],1.02
same,normalized growth,[44],1.04
same,normalized growth,[45],0.95
same,normalized growth,[46],1
same,normalized growth,"locus YJL187C, strain SWE1, active compounds read low",1.02
same,normalized growth,"locus YJR066W, strain TOR1, active compounds read low",0.973
same,normalized growth,[47],0.993
same,normalized growth,[48],1.05
same,normalized growth,[49],1.03
same,normalized growth,[50],1.01
same,normalized growth,[51],1.02
same,normalized growth,[52],1.02
same,normalized growth,[53],0.996
same,normalized growth,"locus YLR113W, strain HOG1, active compounds read low",0.932
same,normalized growth,[54],0.966
same,normalized growth,[55],1.01
same,normalized growth,[56],0.907
same,normalized growth,[57],0.966
same,normalized growth,[58],0.997
same,normalized growth,[59],0.994
same,normalized growth,[60],1.03
same,normalized growth,[61],1.02
same,normalized growth,[62],1.02
same,normalized growth,[63],0.917
same,normalized growth,[64],1.05
same,normalized growth,[65],1.03
same,normalized growth,[66],1.01
same,normalized growth,[67],1.03
same,normalized growth,[68],1.02
same,normalized growth,"locus YNL183C, strain NPR1, active compounds read low",0.893
same,normalized growth,[69],0.937
same,normalized growth,[70],1.05
same,normalized growth,[71],1.04
same,normalized growth,[72],1.03
same,normalized growth,[73],1.01
same,normalized growth,[74],0.997
same,normalized growth,[75],1.04
same,normalized growth,[76],0.962
same,normalized growth,[77],0.944
same,normalized growth,"locus YOR231W, strain MKK1, active compounds read low",1.03
same,normalized growth,[78],1.01
same,normalized growth,[79],1.03
same,normalized growth,[80],0.961
same,normalized growth,[81],0.916
same,normalized growth,[82],1.03
same,normalized growth,[83],0.983
same,normalized growth,[84],1.02
same,normalized growth,"locus YPL256C, strain CLN2, active compounds read low",1.01
